# The list is not random: actives were taken first. Their share in the collection is about 0.24%.
# NPYLR7 agonist – mosquito NPYLR7 agonism | HEK293T NPYLR7/Galpha15, GCaMP6s calcium fluorescence | activation, % at 10 µM | actives 0.15% (n = 270,000) | AID 1259423; in the data active = activation above about 40%;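 note: 0% = vehicle and 100% = reference agonist at the receptor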
# hcGAS lum – inhibitors of human cGAS; Q8N884; inhibition, % at 12.5 µM; recombinant h-cGAS, ATP depletion, Kinase-Glo luminescence; actives 0.081% (n = 290,000); AID 1259398;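 note: 0% = vehicle reaction and 100% = reaction without DNA for no activity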
# mcGAS lum – inhibitors of mouse cGAS. Q8C6L5. recombinant cGAS, Kinase-Glo ATP depletion luminescence. inhibition, % at 12.5 µM. actives 0.15% (n = 160,000). AID 1259399;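 note: 0% = negative control wells and 100% = reference inhibitor with no enzyme activity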
# Target sequence (Q8C6L5 whole entry, looked up): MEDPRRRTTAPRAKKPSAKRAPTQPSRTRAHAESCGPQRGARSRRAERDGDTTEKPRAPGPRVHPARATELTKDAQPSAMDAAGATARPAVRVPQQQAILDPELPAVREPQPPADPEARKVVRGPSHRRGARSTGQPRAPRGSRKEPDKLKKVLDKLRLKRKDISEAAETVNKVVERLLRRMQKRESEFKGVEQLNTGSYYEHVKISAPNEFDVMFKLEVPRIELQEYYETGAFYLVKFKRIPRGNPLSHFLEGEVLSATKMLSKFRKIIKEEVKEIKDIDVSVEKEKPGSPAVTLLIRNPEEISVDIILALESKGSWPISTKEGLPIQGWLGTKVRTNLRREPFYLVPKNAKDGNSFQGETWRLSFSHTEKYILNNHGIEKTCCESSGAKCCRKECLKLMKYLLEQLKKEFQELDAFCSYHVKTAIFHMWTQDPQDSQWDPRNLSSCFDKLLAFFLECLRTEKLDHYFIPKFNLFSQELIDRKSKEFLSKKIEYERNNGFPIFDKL
# Active calls of the source: *; . = no result shown; + = active, no number; ! = a repeat was not active. Cut-off read from the data, not from the text of the source, unless noted: active = inhibition above about 40%; inactive = the rest.
SMILES,NPYLR7 agonist,hcGAS lum,mcGAS lum
O=C(NC1CC1)C(c1ccccc1)N1CCN(S(=O)(=O)c2cc(Cl)ccc2Cl)CC1 (stereo not given),-3,2,-2
COc1ccc(/C=C2\Oc3cc(OCC(N)=O)ccc3C2=O)cc1,3,-1,.
CN(c1ccccc1)S(=O)(=O)c1cccc(NC(=O)CCl)c1,12,-3,55*
N#CC(C#N)=C1C=C2C=C(N3CCN(Cc4ccccc4)CC3)CCC2CC1 (stereo not given),47*,-5,.
CC(=O)N1CCN(CC(=O)N2N=C(c3ccccc3F)CC2c2ccc(Cl)cc2)CC1 (stereo not given),4,-4,-4
Nc1cc(-c2cccc(Cl)c2)nn1-c1ccc(C(=O)NCCc2ccc(O)cc2)cc1,-5,-3,-6
CCN1CCc2c(sc(NC(=O)COc3ccccc3)c2-c2nc3ccccc3s2)C1,53*,2,-1
CCOCCCN1COc2ccc3c(c2C1)O/C(=C\c1cccc(OC)c1OC)C3=O,22,-3,-6
COc1ccc(-c2nc3scc(CCNC(=O)/C=C/c4ccccc4)n3n2)cc1,2,0,0
CC[C@@]1(O)C(=O)OCc2c1cc1n(c2=O)Cc2cc3c(CN(C)C)c(O)ccc3nc2-1,88*,-3,.
Cc1c(C(C)NC(=O)C(C)Oc2ccccc2)cnn1C (stereo not given),15,-5,.
COc1ccc(/C=C/c2ccc3ccccc3n2)c(OC)c1,2,-11,-10
Cc1nc(NCc2cn[nH]c2-c2ccc(F)cc2)c2cnn(C)c2n1,0,-3,-14
N#CC(C#N)=c1c2nn(Cc3ccccc3)nc2c(=C(C#N)C#N)c2nn(Cc3ccccc3)nc12,0,-6,-6
Clc1ccc2c(N3CCCNCC3)ccnc2c1,2,-3,-18
COc1ccc(S(=O)(=O)N2CCC(Cc3ccc(-c4ccccc4)cc3)CC2)cc1OC,-1,-6,-7
COc1cccc(CNC2CC2)c1OCc1nc(CO)cs1,46*,-2,.
O=C(c1cccs1)N1N=C(c2ccc3ccccc3c2)CC1c1ccccc1 (stereo not given),-8,-4,-4
CCc1nc(N=C(N)N)nc2cc(C)ccc12,62*,4,.
O=c1[nH]c2ccc(S(=O)(=O)Nc3ccccc3Oc3ccccc3Cl)cc2o1,13,10,.
CN(C)Cc1c2ccccc2cc2ccccc12,2,1,.
CC1N(C)c2ccc(C=Cc3cc[n+](C)cc3)cc2C1(C)C (stereo not given),67*,-16,.
Cn1c(=O)c2c(nc3n2CC(c2ccc(F)cc2)=NN3CCN2CCCCC2)n(C)c1=O,16,1,.
COc1cc(C=C2Oc3cc(O)ccc3C2=O)cc(OC)c1OC,83*,-8,.
COc1cc(/C=C2\SC(=S)N(C(C)C(=O)O)C2=O)ccc1O (stereo not given),82*,-10,-1
SMILES,NPYLR7 agonist,hcGAS lum,mcGAS lum
CNC(=O)C(C1CCCC1)N1CCN(C(=O)c2ccc(OC)c(OC)c2)CC1 (stereo not given),-4,-5,-6
CCOc1cc2c(C#N)c(N(CC(C)C)CC(C)C)nc(N)c2c(N)n1,12,-7,.
O=C(C1CCCN(c2nc3nonc3nc2N2CCCCCC2)C1)N1CCOCC1 (stereo not given),7,6,.
COc1ccc(C(C)NS(=O)(=O)c2ccc(Cl)cc2C(F)(F)F)cc1F (stereo not given),107*,2,.
CN(C)CCN(Cc1cc(NC(=O)c2cccs2)ccc1N(C)C)C(=O)c1ccco1,4,0,-5
CCCCN(C)C1=CC2=CC(=C(C#N)C#N)CCC2CC1 (stereo not given),+,-9,-5
COc1cc(/C=C(\C#N)C(=O)c2ccc(O)c(O)c2)cc(I)c1O,191*,13,28
C[N+]1=C(CC=Nc2ccccc2)SCC1,-1,-3,.
Cc1ccc(N(CC(=O)N/N=C\c2cccs2)S(C)(=O)=O)cc1Cl,6,-4,.
CC(=O)c1ccc(N2C(=O)CC3CS(=O)(=O)CC32)cc1 (stereo not given),1,-1,-7
COc1ccc2sc(N(Cc3cccnc3)C(=O)c3cc(C)no3)nc2c1,-2,5,-1
O=C1NC(=O)C2C1Sc1[nH]c(=O)sc1C2c1ccco1 (stereo not given),13,45*,.
COc1cccc(CN2COc3ccc4c(c3C2)O/C(=C\c2ccncc2)C4=O)c1,66*,5,11
CCc1nn(C(C)C(=O)NC)c(=O)c2cc3occc3n12 (stereo not given),7,-5,-4
CCOC(=O)c1ccccc1-c1c2ccc(=N)cc-2oc2cc(N)ccc12,120*,-2,-12
O=C(O)c1ccc(-n2c(O)c(C=C3C=Nc4ccccc43)sc2=S)cc1,-1,-7,-1
COc1ccc(NC(=O)c2cccnc2SCc2ccc(C(C)(C)C)cc2)cc1OC,3,-6,-4
CCc1nc2cc(NC(=O)N3CCCC3CN3CCOCC3)ccc2o1 (stereo not given),5,-7,.
c1csc(-c2cnc3ccc(-c4ccncc4)nn23)c1,8,2,5
CC1CN(C(=O)CSc2cn(CC(=O)N3CCCC3)c3ccccc23)CC(C)O1 (stereo not given),-5,-3,-6
COc1ccc(CCOc2nc(-c3ccco3)n(-c3cccc(NC(=O)Nc4ccc(F)cc4F)c3)n2)cc1,.,4,2
CCCC[n+]1c(C)cc(C=C2Sc3ccccc3N2C)cc1C,198*,-1,.
COCc1cc(C)nc(OCC(=O)N/N=C\c2ccc3c(c2)OCO3)c1C#N,19,-7,-6
CCOC(=O)C1CCCN(CC(=O)N2N=C(c3ccccc3Cl)CC2c2ccc(Cl)cc2)C1 (stereo not given),42*,2,0
COc1cccc(CSc2nnc(NC(=O)COCc3ccccc3)s2)c1,2,2,0
SMILES,NPYLR7 agonist,hcGAS lum,mcGAS lum
COc1ccc(S(=O)(=O)N(Cc2ccc(C(F)(F)F)cc2)c2ccc(OC)c(OC)c2)cc1,.,-4,-4
COc1ccc(CC(=O)Nc2nnc(C(C)(C)C)s2)cc1,-6,2,1
O=C(CNC(=O)Cc1ccc(Cl)cc1)N=Nc1c(O)[nH]c2ccccc12,-3,-4,-7
CCc1ccccc1C1c2cccn2CCCN1Cc1ccccc1[N+](=O)[O-] (stereo not given),12,1,-3
C(/C=C/CC=Nc1ccccc1)=Nc1ccccc1,66*,-5,-7
Cc1ccc(NC(=O)CSc2nc(Cl)cc(N3CCN(C(=O)c4ccc(Cl)cc4)C(C)C3)n2)cc1 (stereo not given),27,-6,-4
O=S(=O)(Nc1cc(Sc2ncn[nH]2)c(O)c2ccccc12)c1ccc(Br)cc1,-5,-5,44*
O=C(CCl)Nc1ccc(Cl)cc1[N+](=O)[O-],-1,-5,14
COc1cc(C2CN(C(=O)CC(C)(C)C)CC2C(=O)NCC(C)C)cc(OC)c1OC (stereo not given),7,1,.
CCOc1cccc(C=C2Oc3cc(O)ccc3C2=O)c1OC,70*,-4,.
CNc1nc(NCc2ccccc2)c2sccc2n1,8,-7,.
O=C(CCl)Nc1cc([N+](=O)[O-])ccc1Cl,-6,-2,52*
O=[N+]([O-])c1ccc2c(c1)S(=O)(=O)C=C2,8,2,86*

# Screening data deposited in PubChem BioAssay by Fisher Drug Discovery Resource Center.
